# From PubChem BioAssay
# Activity calls are given as the source filed them.
# Columns and labels:
# [1] = E. coli DRC41 culture turbidity changes, primary screen, E. coli filamentation inducer project, strain DRC41, OD650, 48 h (AID 1152);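 also: E. coli MC1000 strain DRC41 lacking acrAB efflux pump and sulA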; conditions: E. coli DRC41 (acrAB sulA), higher = more signal, called active from +8 up or from −8 down
# [2] = small-molecule binders of probe aLefty1, primary screen, biochemical, small-molecule microarray, 635/667 nm fluorescence (AID 1153); conditions: higher = more signal;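 also: score merges spot fluorescence with signal-to-noise ratio from the scanned slide images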
# [3] = PSAC antagonists in infected red cells, primary screen, cell-based, P. falciparum Indochina, OD700, 1 h (AID 1154); conditions: P. falciparum Indochina infected RBC osmotic lysis, higher = more signal, called active from +8 up or from −8 down
# [4] = PSAC antagonists in infected red cells, primary screen, cell-based, P. falciparum Indochina, OD700, 2 h (AID 1155);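 also: lysis reports solute entry through the parasite surface anion channel PSAC; channel blockers reduce lysis of infected cells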; conditions: P. falciparum Indochina infected erythrocytes, osmotic lysis OD700; higher = more signal, called active from +8 up or from −8 down
# [5] = osmotic lysis modulators in infected erythrocytes, primary screen, PSAC antagonist project, cell-based, P. falciparum Indochina, OD700, 3 h (AID 1156); conditions: higher = more signal, called active from +8 up or from −8 down
# [6] = PSAC antagonists in infected red cells, primary screen, cell-based, P. falciparum Indochina, OD700, 18 h (AID 1157); conditions: P. falciparum Indochina infected erythrocytes, osmotic lysis OD700, 18 h; higher = more signal, called active from +8 up or from −8 down
# [7] = modulators of S6 phosphorylation in cells, primary screen, cell-based, A549, cytoblot, luminescence, serum-stimulated (AID 1158); conditions: A549 phospho-S6 cytoblot, 5 h, higher = more signal;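 also: serum-stimulated A549 lung adenocarcinoma cells; signal is phosphorylated S6 detected by cytoblot immunostaining with HRP secondary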
# [8] = molecular target: NADPH oxidase 2 (Homo sapiens) (UniProt P04839); experiment: NOX2-dependent H2O2 signal modulators, primary screen, NOX inhibitor project, cell-based, HEK293-NOX2, PMA-stimulated, Amplex Red fluorescence (AID 1159); conditions: 45 min, higher = more signal, called active from +8 up or from −8 down; also: test concentration not given here
# [9] = molecular target: NADPH oxidase 4 (Homo sapiens) (UniProt Q9NPH5); experiment: NOX4-dependent H2O2 signal modulators, primary screen, NOX inhibitor project, cell-based, HEK293-NOX4, tetracycline-induced, Amplex Red fluorescence (AID 1160); conditions: 45 min, higher = more signal, called active from +8 up or from −8 down
# [10] = molecular target: NADPH oxidase 5 (Homo sapiens) (UniProt Q96PH1); experiment: NOX5-dependent H2O2 signal modulators, primary screen, NOX inhibitor project, cell-based, HEK293-NOX5, Amplex Red fluorescence (AID 1161); conditions: HEK293-NOX5, ionomycin, 45 min, higher = more signal
# Chain of NADPH oxidase 5 (Homo sapiens) (Q96PH1 whole entry, looked up): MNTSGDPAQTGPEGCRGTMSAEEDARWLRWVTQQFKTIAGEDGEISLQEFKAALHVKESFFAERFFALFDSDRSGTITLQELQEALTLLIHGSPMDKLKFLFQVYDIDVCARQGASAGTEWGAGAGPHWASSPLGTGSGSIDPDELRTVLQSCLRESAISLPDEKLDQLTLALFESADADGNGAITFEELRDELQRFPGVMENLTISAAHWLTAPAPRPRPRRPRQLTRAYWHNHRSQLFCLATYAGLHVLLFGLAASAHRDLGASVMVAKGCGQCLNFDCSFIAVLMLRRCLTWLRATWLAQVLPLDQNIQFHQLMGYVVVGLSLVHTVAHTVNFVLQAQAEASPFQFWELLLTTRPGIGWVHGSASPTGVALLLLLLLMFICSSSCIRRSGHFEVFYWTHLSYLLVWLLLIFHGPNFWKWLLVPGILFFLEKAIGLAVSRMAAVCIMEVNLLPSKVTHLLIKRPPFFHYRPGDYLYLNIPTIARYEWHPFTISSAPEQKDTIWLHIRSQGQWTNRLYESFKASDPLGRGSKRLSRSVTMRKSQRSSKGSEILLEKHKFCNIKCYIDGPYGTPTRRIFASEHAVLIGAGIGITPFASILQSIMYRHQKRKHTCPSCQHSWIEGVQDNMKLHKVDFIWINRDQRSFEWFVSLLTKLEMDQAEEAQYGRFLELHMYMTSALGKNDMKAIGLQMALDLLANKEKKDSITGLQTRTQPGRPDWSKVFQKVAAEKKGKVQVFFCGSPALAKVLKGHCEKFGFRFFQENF
# Chain of NADPH oxidase 4 (Homo sapiens) (Q9NPH5 whole entry, looked up): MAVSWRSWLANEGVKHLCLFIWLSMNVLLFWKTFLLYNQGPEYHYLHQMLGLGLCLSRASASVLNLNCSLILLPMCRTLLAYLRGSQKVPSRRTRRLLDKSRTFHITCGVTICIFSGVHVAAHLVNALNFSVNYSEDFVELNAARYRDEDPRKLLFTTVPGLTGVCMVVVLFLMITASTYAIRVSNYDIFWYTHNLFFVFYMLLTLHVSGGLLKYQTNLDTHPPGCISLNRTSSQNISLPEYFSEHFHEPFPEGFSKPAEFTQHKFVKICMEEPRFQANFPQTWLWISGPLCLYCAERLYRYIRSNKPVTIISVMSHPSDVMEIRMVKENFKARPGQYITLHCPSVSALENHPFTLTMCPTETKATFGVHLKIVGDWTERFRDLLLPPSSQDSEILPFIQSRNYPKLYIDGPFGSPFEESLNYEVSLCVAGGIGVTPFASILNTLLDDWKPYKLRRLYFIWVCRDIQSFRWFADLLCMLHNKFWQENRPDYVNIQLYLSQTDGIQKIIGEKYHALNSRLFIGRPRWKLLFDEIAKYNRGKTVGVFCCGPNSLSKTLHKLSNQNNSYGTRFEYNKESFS
# Chain of NADPH oxidase 2 (Homo sapiens) (P04839 whole entry, looked up): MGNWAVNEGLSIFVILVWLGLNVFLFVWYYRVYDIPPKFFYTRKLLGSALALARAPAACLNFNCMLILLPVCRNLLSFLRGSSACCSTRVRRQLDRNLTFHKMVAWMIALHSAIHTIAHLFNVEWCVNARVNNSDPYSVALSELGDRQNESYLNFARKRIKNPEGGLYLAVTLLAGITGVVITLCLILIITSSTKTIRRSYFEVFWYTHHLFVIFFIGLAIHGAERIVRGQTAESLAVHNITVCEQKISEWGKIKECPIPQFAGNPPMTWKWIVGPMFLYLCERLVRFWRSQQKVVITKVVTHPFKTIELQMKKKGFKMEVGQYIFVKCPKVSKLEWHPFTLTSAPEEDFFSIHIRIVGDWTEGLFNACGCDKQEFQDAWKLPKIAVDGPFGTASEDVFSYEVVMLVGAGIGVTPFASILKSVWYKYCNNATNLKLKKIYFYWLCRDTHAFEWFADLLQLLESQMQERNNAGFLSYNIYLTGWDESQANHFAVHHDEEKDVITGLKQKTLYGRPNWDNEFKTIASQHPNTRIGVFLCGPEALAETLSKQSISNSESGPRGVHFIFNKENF
Structure (SMILES),z-score [1],composite z-score [2],z-score [3],z-score [4],z-score [5],z-score [6],z-score [7],z-score [8],z-score [9],z-score [10]
CC(C)[C@H]1NC(=O)[C@@]23C(=O)N[C@@H](Cc4ccccc4)C2[C@H](C)[C@@]2(C)O[C@H]2C3/C=C/C/C=C\CNC(=O)[C@H](C)NC1=O (stereo not given in full),-0.629 (inactive),-0.381,3.36 (inactive),0.538 (inactive),0.386 (inactive),0.01 (inactive),-0.221,0.813 (inactive),-0.833 (inactive),0.137
COc1cccc([C@@H]2[C@@H](C)CC[C@H]3C(=O)N(C)[C@@H](C(C)C)C(=O)N23)c1,1.1 (inactive),-0.193,-0.147 (inactive),0.651 (inactive),-0.355 (inactive),-0.0201 (inactive),0.423,0.226 (inactive),0.0929 (inactive),0.265
COC(=O)Cn1c(C(=O)N2CCCC2)cc2c1C[C@H]1CN(C(=O)c3ccccc3)[C@@](Cc3ccccc3)(C(=O)OC)[C@@H]21,-0.406 (inactive),0.257,1.54 (inactive),0.104 (inactive),0.16 (inactive),0.469 (inactive),0.136,0.489 (inactive),0.217 (inactive),-2.54
O=C1O[C@@H](c2ccccc2)[C@@H](c2ccccc2)N2[C@@H](c3ccccc3OCCO)[C@]3(C(=O)Nc4ccc(C#CC5=CCCCC5)cc43)[C@@H](C(=O)O)[C@H]12,1.72 (inactive),0.19,-1.69 (inactive),-2.47 (inactive),-13.4 (active),-2.89 (inactive),0.661,2.26 (inactive),-2.11 (inactive),-2.75
C=CCc1cccc([C@@H]2[C@@H](C)CC[C@H]3C(=O)N4[C@H](c5cccc(CC=C)c5)[C@@H](C)CC[C@H]4C(=O)N23)c1,0.0258 (inactive),0.142,5.32 (inactive),1.46 (inactive),2.14 (inactive),0.738 (inactive),-0.0433,-0.23 (inactive),-0.0735 (inactive),-1.48
C=C[C@H](OC)[C@@H](OC(=O)Nc1ccc(SC)cc1)c1ccc(O)c(F)c1,0.738 (inactive),0.0043,25.5 (active),8.06 (active),1.83 (inactive),-0.016 (inactive),0.461,-2.96 (inactive),-1.66 (inactive),-1.06
COCCOC(=O)N1C(=O)[C@@]2(c3cc(C#CCNC(N)=O)ccc31)[C@H](C(=O)N1CCCCCCC1)[C@H]1C(=O)O[C@H](c3ccccc3)[C@H](c3ccccc3)N1[C@@H]2c1ccccc1OCCO,-0.332 (inactive),1.28,1.17 (inactive),1.53 (inactive),0.926 (inactive),0.927 (inactive),0.344,1.66 (inactive),0.683 (inactive),0.357
Cc1ccccc1C(O)C1C=CC2C(=O)N(c3ccccc3)C(=O)C2N1Nc1ccc(C#N)cc1 (stereo not given),0.307 (inactive),1.1,26 (active),14.9 (active),3.53 (inactive),1.81 (inactive),-0.762,-0.865 (inactive),-4.92 (inactive),-3.18
CC(=O)Nc1ccc([C@H]2[C@H](C)CC[C@H]3C(=O)N4[C@@H](CC[C@@H](C)[C@@H]4c4ccc(NC(C)=O)cc4)C(=O)N32)cc1,-0.929 (inactive),-0.045,1.91 (inactive),0.586 (inactive),0.699 (inactive),0.32 (inactive),-0.164,0.0427 (inactive),1.25 (inactive),0.198
CO[C@]12C=C(Br)[C@@H](C[C@@H]1c1ccccc1)[C@@]1(CO1)C2=O,2.36 (inactive),0.166,-0.0452 (inactive),-0.698 (inactive),0.422 (inactive),-1.7 (inactive),0.716,0.575 (inactive),0.625 (inactive),0.339
COCCOC(=O)N1C(=O)[C@@]2(c3cc(C#CC4=CCCCC4)ccc31)[C@H](C(=O)NC[C@H](O)c1ccccc1)[C@H]1C(=O)O[C@H](c3ccccc3)[C@H](c3ccccc3)N1[C@@H]2c1ccccc1OCCO,-0.499 (inactive),0.705,3.23 (inactive),1.95 (inactive),-0.032 (inactive),1.78 (inactive),-0.178,1.53 (inactive),0.911 (inactive),1.2
C=C(CCCC)/C(=C/C[C@H](OC(=O)c1ccncc1)c1cccc(OCCO)c1)c1cc(C(=O)OC)ccc1OC,1.93 (inactive),0.0406,21.6 (active),3.75 (inactive),1.61 (inactive),-0.403 (inactive),1.21,-3.36 (inactive),-1.72 (inactive),-2.92
COCCCNC(=O)[C@@]1(c2ccc([N+](=O)[O-])cc2)CC(=O)N(C2CCCCC2)[C@@H]1c1ccc(CO)cc1,0.857 (inactive),-0.602,1.93 (inactive),0.349 (inactive),1.76 (inactive),0.499 (inactive),-0.203,0.929 (inactive),0.721 (inactive),0.537
CO[C@H]1O[C@H](CO)[C@@H](OC(=O)Nc2ccccc2)[C@H](OC(=O)Nc2ccc3c(c2)OCO3)[C@@H]1OC(=O)Nc1ccc2c(c1)OCO2,1.44 (inactive),0.273,9.35 (active),-0.145 (inactive),1.78 (inactive),-2 (inactive),1.27,0.679 (inactive),0.0792 (inactive),-0.922
COc1cc(Cc2cc3c(c(CCc4ccccc4)n2)[Si](C(C)C)(C(C)C)OC3)cc(OC)c1OC,-0.655 (inactive),-0.0501,2.06 (inactive),0.481 (inactive),-0.411 (inactive),-0.232 (inactive),-0.475,-0.195 (inactive),-0.231 (inactive),-2.59
[N-]=[N+]=NCc1ccccc1C[C@@]1(C(=O)O)N=C(c2ccc(OCCCO)cc2)O[C@@H]1c1ccccc1N=[N+]=[N-],0.051 (inactive),0.337,30.3 (active),24.4 (active),1.44 (inactive),5.12 (inactive),-0.272,-0.0613 (inactive),1.21 (inactive),0.819
CO[C@H]1COC(=O)[C@H](C)COC(=O)[C@H](Cc2ccccc2)NC(=O)CC=C[C@H]1C,0.261 (inactive),0.351,0.341 (inactive),-1.39 (inactive),0.743 (inactive),-1.83 (inactive),0.376,-0.823 (inactive),0.901 (inactive),-0.0208
CCCC=C(CCC)[C@@H](NS(=O)(=O)c1cccc(C(F)(F)F)c1)c1ccc(C(=O)OC)cc1,-0.77 (inactive),1.6,-0.82 (inactive),-0.868 (inactive),-0.723 (inactive),-1.41 (inactive),0.213,0.139 (inactive),0.449 (inactive),1.87
CCN1C(C)=C(C(=O)OC)[C@@H](c2ccccc2)N2C(=O)[C@@]3(C(=O)OC)O[C@@]12[C@@H]1C(=O)N(C)C(=O)[C@@H]13,-0.871 (inactive),-0.0954,0.339 (inactive),-1.13 (inactive),0.0125 (inactive),-1.65 (inactive),0.629,1.52 (inactive),-1.65 (inactive),-0.267
Cc1ccc(S[C@]2(C(=O)NCCCN(C)C)CC(=O)N(Cc3ccccc3)[C@@H]2c2ccc(CO)cc2I)cc1,-0.901 (inactive),0.374,8.39 (active),0.909 (inactive),1.94 (inactive),0.256 (inactive),-0.0322,-0.234 (inactive),-1.63 (inactive),1.72
[N-]=[N+]=NCc1ccccc1[C@H]1OC(c2ccc(OCCCO)cc2)=N[C@@]1(Cc1ccccc1N=[N+]=[N-])C(=O)NCc1ccccc1,-0.258 (inactive),0.195,28.3 (active),20.5 (active),1.96 (inactive),1.99 (inactive),-0.0679,-0.627 (inactive),0.522 (inactive),-0.56
Cc1ccc(N2C(=O)c3ccccc3[C@@H](C(=O)NCC(F)(F)F)[C@@H]2c2ccc(CO)cc2)nc1,0.734 (inactive),-0.0099,1.32 (inactive),0.422 (inactive),0.827 (inactive),0.38 (inactive),0.189,1.22 (inactive),0.32 (inactive),-0.914
O=C1OCC=C[C@H]2OC34C=CCN(Cc5ccccc5)C(=O)[C@H]3N(CCCCCO)C(=O)[C@@H]4[C@@H]12 (stereo not given in full),2.14 (inactive),-0.44,1.52 (inactive),-0.426 (inactive),-0.912 (inactive),-1.34 (inactive),1.19,2.15 (inactive),0.352 (inactive),1.51
CC(C)(C)OC(=O)CC[C@]1(C(=O)NCCN2CCOCC2)N=C(c2ccc(OCCCO)cc2)O[C@H]1c1ccccc1CN=[N+]=[N-],1.66 (inactive),-0.0162,9.62 (active),0.121 (inactive),0.434 (inactive),-1.81 (inactive),1.04,1.06 (inactive),0.755 (inactive),0.699
C=CCC1=C[C@H]2[C@H]([C@@H]3C=C[C@]2(CC=C)C(=O)[C@]32CO2)[C@@]2(CO2)C1=O,2.45 (inactive),0.736,0.348 (inactive),-0.877 (inactive),1.16 (inactive),-1.87 (inactive),0.76,-0.0349 (inactive),0.0495 (inactive),-0.972
O=C1C2C=CC(C(O)c3ccccc3)N(n3cnnc3)C2C(=O)N1Cc1ccccc1 (stereo not given),-0.678 (inactive),0.3,1.23 (inactive),-0.137 (inactive),-0.138 (inactive),-1.55 (inactive),0.591,0.569 (inactive),-0.323 (inactive),-0.324
